A selection: hits, their analogues and other compounds. The true share with any hit is near 27%.
CYP2C9 activ: activators of human CYP2C9 | activation factor at 5 µM | 1.4% of 96,000 active | P11712 | recombinant CYP2C9, luciferin-H conversion, luminescence; hits give high values; factor 1 = untreated enzyme, 0 = blocked;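 active = activation factor of 2 or more for CYP2C9 at a 5 µM dose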;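 note: 0 = sulfaphenazole-blocked wells and 1 = vehicle-only wells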
sEH inh: soluble epoxide hydrolase (human) inhibition | 0.34% of 91,000 active | P34913 | recombinant human sEH enzymatic activity assay | inhibition, % at 2 µM; in the data active = inhibition above about 80%
Target sequence (P34913 whole entry, looked up): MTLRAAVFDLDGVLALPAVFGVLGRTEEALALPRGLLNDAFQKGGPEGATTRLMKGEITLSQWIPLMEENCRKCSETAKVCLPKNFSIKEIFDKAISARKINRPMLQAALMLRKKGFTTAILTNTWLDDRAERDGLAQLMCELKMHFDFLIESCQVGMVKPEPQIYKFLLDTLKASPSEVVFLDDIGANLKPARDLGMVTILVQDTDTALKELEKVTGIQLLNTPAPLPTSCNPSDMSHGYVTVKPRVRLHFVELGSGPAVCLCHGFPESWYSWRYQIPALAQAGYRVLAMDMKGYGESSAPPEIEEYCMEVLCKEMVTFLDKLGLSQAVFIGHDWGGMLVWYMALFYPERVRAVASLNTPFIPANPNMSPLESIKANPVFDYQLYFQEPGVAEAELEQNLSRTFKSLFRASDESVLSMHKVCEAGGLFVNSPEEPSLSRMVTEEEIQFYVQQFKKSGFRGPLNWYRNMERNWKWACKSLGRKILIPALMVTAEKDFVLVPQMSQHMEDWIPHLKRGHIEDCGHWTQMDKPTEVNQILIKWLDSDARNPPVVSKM
CYP2C19 inh: human CYP2C19 inhibition; P33261; CYP2C19 Supersomes, luciferin-H EGE luminescence, 30 min; inhibition, % at 5 µM; 21% of 96,000 active;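 active = CYP2C19 inhibition above a set limit at 5 µM in the primary screen, cut at about 50% in these data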;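 note: plate controls were negative control wells for no effect and 2.5 mM tranylcypromine positive control for full effect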
CYP2C19 activ: increases human CYP2C19 enzyme activity; P33261; recombinant CYP2C19, luciferin-H EGE luminescence; hits give high values; 0 = fully inhibited enzyme, 1 = untreated enzyme; activation factor at 5 µM; 96,000 tested, under 10 active;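 active = activation factor of at least 2 at 5 µM in the primary screen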;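 note: 0 = wells with 2.5 mM tranylcypromine and 1 = vehicle-only wells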
CYP2C9 inhib: inhibitors of human CYP2C9. inhibition, % at 5 µM. CYP2C9 Supersomes, luciferin-H conversion, luminescence. 20% of 96,000 active;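 active = blocking of liver enzyme CYP2C9 beyond about 50% at 5 µM, limit read from the data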
sEH act: activators of human soluble epoxide hydrolase; activation, % at 2 µM; 0.04% of 91,000 active; AID 717; P34913; purified human sEH enzymatic activity, activator screen; in the data active = activation above about 37%
The depositor's hits bear a star; x = no result given.

SMILES	CYP2C9 activ	sEH inh	CYP2C19 inh	CYP2C19 activ	CYP2C9 inhib	sEH act
CCOC(=O)c1cc(CC)sc1NC(=O)COC	0.2	-1.5	24.6	0.8	84.3*	-0.3
CCOC(=O)C1=C(C)OC(N)=C(C#N)C1c1cc2ccccc2nc1N1CCCCC1 (stereo unspecified)	x	2.0	x	x	x	-0.8
CCc1nc(N2CCCC2C(=O)O)c2oc3ccccc3c2n1 (stereo unspecified)	1	1.1	3.0	1	-2.4	0.5
COc1ccc(Cn2c(SC)nc3ccccc32)cc1[N+](=O)[O-]	0.7	7.6	21.8	0.8	28.4	-6.0
C=CCOc1ccc(C2c3c(oc4ccccc4c3=O)C(=O)N2CCCN2CCOCC2)cc1 (stereo unspecified)	0.5	7.6	35.9	0.6	54.7*	-7.0
CCOc1ccc(OCC)c(C2C(C#N)=C(N)N(c3cccnc3)C3=C2C(=O)CC(C)(C)C3)c1 (stereo unspecified)	1	0.1	-13.8	1.1	1.2	0.1
CC1=C(C(=O)Nc2ccccc2)C(c2cccnc2)n2nc(-c3cccnc3)nc2N1 (stereo unspecified)	0.3	x	26.4	0.7	75.0*	x
Cc1nc2ccc(S(=O)(=O)N(C)CC(=O)N3CCc4ccccc43)cc2s1	1.3	11.2	19.6	0.8	-33.4	-13.8
Cc1cc(N2C(=O)CC(N3CCN(C(c4ccccc4)c4ccccc4)CC3)C2=O)no1 (stereo unspecified)	0	1.6	78.3*	0.2	97.8*	-1.9
COc1ccc(CCNC(C)=O)cc1	1.1	9.6	-4.8	1	-10.9	-7.8
COc1ccc(-n2c(=O)cc(N3CC(C)OC(C)C3)[nH]c2=O)cc1 (stereo unspecified)	0.9	15.9	5.6	0.9	5.6	-12.9
CCC(CC)C(=O)NCCc1ccc(OC)cc1	0.4	-1.3	77.1*	0.2	58.8*	0.3
CCCNC(=O)CC1C(=O)N(Cc2ccccc2)C(C)c2nc3ccccc3n21 (stereo unspecified)	0.9	-13.5	67.3*	0.3	10.1	12.2
CCCc1cc2c(cc1NC(=O)c1ccc(Br)cc1)OCO2	0.9	3.4	87.4*	0.1	11.1	-3.4
O=C(Nc1ccc(CN2CCOCC2)cc1)c1ccc(-c2cc(Cl)ccc2Cl)o1	0.3	42.2	54.6*	0.5	65.1*	-42.9
Cc1cc(Cl)ccc1OCCCC(=O)N1CCCc2ccccc21	0.8	2.9	20.9	0.8	20.6	-1.8
Cc1ccc2oc3c(c(=O)c2c1)C(c1cccc(Cl)c1)N(CCCN1CCOCC1)C3=O (stereo unspecified)	0.9	x	2.7	1	13.8	x
O=C1c2ccccc2S(=O)(=O)N1CC(O)COc1ccc(Cl)cc1 (stereo unspecified)	0.3	x	100.4*	0	66.8*	x
O=C(Cn1c(=O)c2c(ncn2Cc2ccccc2)n(Cc2ccccc2)c1=O)N1CCCC1	0.5	-7.9	67.0*	0.3	49.2	8.0
CCCCNC(=O)CCCn1c(=S)[nH]c2cc3c(cc2c1=O)OCO3	0.4	x	14.9	0.9	59.1*	x
CCOC(=O)c1c(-c2ccc(C)c(C)c2)csc1NC(=O)C1CC=CCC1C(=O)O (stereo unspecified)	0.2	-6.6	9.8	0.9	75.9*	4.8
Cc1nnc(NC(=O)CSc2nnc(Cc3ccccc3)n2Cc2ccccc2)s1	0.7	-2.8	4.7	1	26.0	-0.7
CCn1cc(C2=NOC(C(=O)Nc3cc(OC)c(Cl)cc3OC)C2)c(C)n1 (stereo unspecified)	1.1	x	29.5	0.7	-12.5	x
COc1cc(-c2nnc(SCc3cc(=O)oc4cc(C)ccc34)o2)cc(OC)c1OC	0.2	-17.0	66.2*	0.3	82.9*	15.4
COc1ccc(NC(C)=O)cc1NC(=O)CN1CCN(C(=O)c2ccco2)CC1	1	-8.9	-2.0	1	3.4	11.9
SMILES	CYP2C9 activ	sEH inh	CYP2C19 inh	CYP2C19 activ	CYP2C9 inhib	sEH act
Cn1c(N)c(C(=O)CSc2ccc3c(c2)OCCO3)c(=O)n(C)c1=O	0.8	-4.5	42.2	0.6	16.9	4.7
Cc1onc(-c2ccccc2)c1C(=O)NCC1CCN(C(=O)c2c(-c3ccccc3)noc2C)CC1	0.7	3.2	18.0	0.8	32.2	0.2
C/C(=N\Nc1nc2c(s1)CCCC2)c1ccc(Cl)cc1	0.8	-12.4	17.3	0.8	17.6	14.4
COc1ccc(/C=N/NC(=O)C(=O)N2CCN(c3ccccc3OC)CC2)cc1	0.6	-15.2	6.9	0.9	35.5	13.2
COc1ccc(S(=O)(=O)NC(C)C(=O)O)cc1 (stereo unspecified)	0.9	1.4	6.5	0.9	5.7	-3.3
CCOC(=O)C1=C(C)NC2=C(C(=O)CCC2)C1c1cccnc1 (stereo unspecified)	0.7	0.1	34.6	0.7	32.4	3.0
CCc1cc(C(=O)Nc2ccccc2)cs1	0.5	x	76.3*	0.2	48.1	x
C=CCNCCCCOc1ccc(C)cc1[N+](=O)[O-]	0.9	-7.7	5.8	0.9	6.9	5.5
NS(=O)(=O)c1ccc(CNC(=O)C23CC4CC(CC(C4)C2)C3)cc1	1	27.5	3.1	1	-0.4	-28.2
[O-][N+]12CCN(CC1)c1ccccc12	0.9	7.5	5.1	0.9	9.7	-7.5
COc1ccc(NC(=O)CSc2ccccc2)c(OC)c1	x	-3.3	x	x	x	7.4
COc1cc(NC(C)C(=O)N2CC(C)OC(C)C2)cc(OC)c1 (stereo unspecified)	1.3	11.5	-32.3	1.3	-34.7	-8.7
CC1CCC(C(C)C)C(OC(=O)CSc2n[nH]c(=O)[nH]c2=O)C1 (stereo unspecified)	1	x	-11.8	1.1	-2.3	x
Cc1ccc(-c2csc(N(CCc3ccccc3)C(=O)COc3ccccc3)n2)cc1	0	2.7	61.5*	0.4	98.5*	-0.3
Cc1nnc(N2CCN(c3ccccc3)CC2)c2nn(-c3ccccc3F)c(C)c12	x	-9.7	x	x	x	8.8
CCOC(=O)CCN(Cc1cccs1)S(=O)(=O)c1ccc(F)cc1	0.6	-14.9	75.3*	0.2	36.3	13.7
Cc1ccc2c(CSc3nnc(C4CC4)n3N)cc(=O)oc2c1	0.9	x	78.5*	0.2	10.1	x
CC1Cc2ccccc2N1C(=O)CSc1nnc(Cc2ccccc2)n1CCc1ccccc1 (stereo unspecified)	0.1	14.4	92.3*	0.1	93.0*	-13.1
O=C(Nc1ccc(S(=O)(=O)N2CCCCCC2)cc1)c1ccco1	0.7	21.6	21.2	0.8	25.6	-21.6
CCOC(=O)C1CCCN(CC(=O)Nc2c(C(=O)OC)[nH]c3ccc(Br)cc23)C1 (stereo unspecified)	0.4	-0.3	51.8*	0.5	58.3*	-0.1
CC(OC(=O)c1cccnc1SCc1cc(=O)n2ccccc2n1)c1ccccn1 (stereo unspecified)	0.4	-0.3	35.5	0.6	60.5*	-1.0
CCOc1cc(NC(=S)NCC(C)C)c(OCC)cc1NC(=O)c1cccs1	0.9	-7.8	2.1	1	7.6	5.6
COc1cc(OC)cc(C(C(=O)NCc2ccccc2)N(Cc2ccco2)C(=O)c2ccno2)c1 (stereo unspecified)	0.4	-11.1	69.1*	0.3	60.3*	12.6

High-throughput results deposited in PubChem BioAssay by several laboratories.
